The list is not random: actives were taken first. Their share in the collection is about 2%.
CHT block: inhibitors of human choline transporter CHT. actives 0.86% (n = 310,000). B-score at 10 µM. High affinity choline transporter 1 (Homo sapiens), Q9GZV3. CHT-expressing cells, membrane potential dye, choline response; stronger effect = lower value;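 active means B-score over 3 SD under the library average, and starting fluorescence ratio not unusually high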;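 further: choline stimulus applied at its EC90 after an EC20 pre-addition; B-score computed on integrated fluorescence ratio after choline addition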
Target sequence (Q9GZV3 whole entry, looked up): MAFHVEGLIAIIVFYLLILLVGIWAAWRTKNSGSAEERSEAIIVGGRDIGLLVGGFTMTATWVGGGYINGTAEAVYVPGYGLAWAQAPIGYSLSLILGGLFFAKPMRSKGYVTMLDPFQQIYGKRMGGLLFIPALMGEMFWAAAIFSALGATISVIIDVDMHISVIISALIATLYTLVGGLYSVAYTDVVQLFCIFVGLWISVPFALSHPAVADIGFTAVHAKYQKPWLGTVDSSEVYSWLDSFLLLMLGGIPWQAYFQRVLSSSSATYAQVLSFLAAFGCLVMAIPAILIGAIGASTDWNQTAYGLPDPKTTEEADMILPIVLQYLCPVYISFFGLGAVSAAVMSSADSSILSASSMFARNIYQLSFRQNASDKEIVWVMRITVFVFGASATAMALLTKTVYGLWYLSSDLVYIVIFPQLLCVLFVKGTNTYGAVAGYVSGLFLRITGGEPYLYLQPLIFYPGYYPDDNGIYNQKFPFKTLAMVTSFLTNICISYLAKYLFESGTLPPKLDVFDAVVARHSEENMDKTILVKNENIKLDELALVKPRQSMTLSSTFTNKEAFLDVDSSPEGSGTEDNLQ
CHT allo act: CHT positive allosteric modulators, primary screen, cell-based, membrane potential dye, choline EC20; B-score at 10 µM; AID 488977, 2010; actives 0.49% (n = 310,000); CHT-expressing cells; stronger effect = higher value; LV-AA mutant CHT in HEK293 cells; High affinity choline transporter 1 (Homo sapiens), Q9GZV3;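 active means initial fluorescence not abnormally high and integrated response B-score, plate-corrected, over 3 SD above library mean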
TAG inh: inhibitors of triacylglycerol accumulation, primary screen, cell-based, uHTS, fluorescence, H9c2 | H9c2 cells, Nile Red lipid (TAG) fluorescence; cells loaded with 200 µM oleic acid | AID 651582, 2012 | actives 0.66% (n = 230,000) | inhibition, % at 12.5 µM;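 active means pattern-corrected inhibition of lipid staining of at least 50% with the nuclear-stain viability signal not falling by more than 50%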;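 further: 0% = DMSO wells and 100% = triacsin C control wells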
Kir21 block: inhibitors of mouse Kir2.1 inward-rectifier potassium channel | Inward rectifier potassium channel 2 (Mus musculus), P35561 | HEK293-Kir2.1, FluxOR thallium flux fluorescence; stronger effect = lower value | B-score at 10 µM | actives 0.85% (n = 310,000) | AID 1672, 2009;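 active means fluorescence ratio B-score at or below minus 3 SD of library scores, with starting-brightness B-score within 2 SD, cut at about -4.2 in these data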;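 further: channel flux triggered by added potassium and thallium sulfate stimulus; B-score of peak minus minimum fluorescence over baseline after thallium stimulus; more negative B-score means stronger Kir2.1 block with less thallium influx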
CHT act confirm: CHT activators, confirmation, cell-based, membrane potential dye, duplicate | actives 91% (n = 2,500) | activation, % at 10 µM | CHT-expressing cells, membrane potential dye fluorescence (FDSS); % of choline EC20–EC90 response window; HEK293 expressing CHT LV-AA mutant; choline added at its EC20 | shares compounds with CHT allo act;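 active means primary screen active, with duplicate mean activation above negative control mean plus 3 SD, cut at about 11% in these data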
HEK293 MP dye: membrane potential response in parental HEK293 cells, counter-screen for CHT activator project, cell-based, membrane potential dye; ratio readout change at 10 µM, hits read low; shares compounds with CHT allo act; AID 623908, 2012; actives 62% (n = 2,500); membrane potential dye fluorescence (FDSS); measured after EC20 choline addition;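 active means duplicate-averaged ratio beyond 3 SD from buffer wells, up or down, though filed actives are nearly all decreases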
Numbers without * were called inactive; i = inactive; x = no result shown.

SMILES	CHT block	CHT allo act	TAG inh	Kir21 block	CHT act confirm	HEK293 MP dye
Cc1nnc(NCCc2ccccc2)c2ccccc12	i	7.2*	x	0.74	39*	-49*
Nc1ncnc2c1ncn2[C@@H]1O[C@H](CNCc2ccccc2)[C@@H](O)[C@H]1O	x	x	-9	x	x	x
NC(=O)C1=C[C@@H](c2ccc(C(F)(F)F)cc2)C[C@@H](OCc2ccc(CO)cc2)O1	i	i	x	-1.8	x	x
Cc1cc(NC(=O)c2ccc(F)cc2F)n(-c2nc3ccccc3[nH]2)n1	i	i	x	0.52	x	x
COc1ccc(C(=O)C(CCC(CNC(C)(C)C)C(=O)c2ccc(OC)cc2)CNC(C)(C)C)cc1 (configuration not stated)	i	6.6*	x	0.17	28*	i
COC(=O)c1cc(C(=O)OC)cc(N2C(=O)CC(NNC(=O)c3ccccc3Br)C2=O)c1 (configuration not stated)	i	i	x	-0.2	x	x
CCN(CC)c1nc(N)c2c(N)nc3c(c2c1C#N)CC(c1ccccc1)O3 (configuration not stated)	i	6.5*	-63	-1.2	26*	i
Cn1c(=O)c2c(ncn2CC(=O)N2CCN(C(=O)c3ccco3)CC2)n(C)c1=O	i	i	0	0.96	x	x
O=S(=O)(NCCCc1ccccc1)c1ccc(F)c(F)c1	i	i	x	-2.5	x	x
COCc1cc(C)nc(SCC[N+](C)(C)CC(=O)Nc2ccccc2)c1C#N	i	i	5	-0.03	37*	-28*
CCNC(=O)C1CCCN(C(=O)c2ccc3c(c2)OCO3)CC1 (configuration not stated)	x	x	-6	x	x	x
COc1ccc2occ(C(=O)c3coc4ccc(O)c(CN(C)C)c34)c2c1	i	7.6*	x	1.2	32*	-36*
Cc1cc(C)n2nc(C(=O)N/N=C/c3ccc(O)cc3)nc2n1	i	6.5*	-1	1.4	30*	-24*
Cc1cc(NC(=O)CSc2nc3ccccc3c(=O)n2Cc2ccccc2)no1	i	i	11	0.46	x	x
CCCn1c(=N)c(C#N)cc2c(=O)n3cccc(C)c3nc21	i	8.3*	x	-0.88	49*	-38*
CC(C)CC(c1nnnn1C(C)C)N1CCN(c2cccc(Cl)c2)CC1 (configuration not stated)	i	i	x	0.51	26*	i
COc1cc(N)c(C(O)c2nccc3cc(OC)c(OC)cc23)cc1OC (configuration not stated)	i	i	15	-0.02	70*	-51*
C=CCn1c(SCCN2CCCC2)nc2c([nH]c3ccccc32)c1=O	i	6.5*	15	0.08	40*	-41*
CCOC(=O)c1c(C)n(-c2ccc(C)cc2)c2ccc(O)c(CN(C)C)c12	i	8.8*	38	-3.4	15*	i
CCOc1cc(C2NC(=O)NC(c3ccccc3)=C2C(C)=O)ccc1OC(C)=O (configuration not stated)	i	i	0	1.9	x	x
Cc1cc(NC(=O)CCCSc2nc(-c3ccco3)cc(C(F)(F)F)n2)n(-c2ccccc2)n1	i	i	11	-1.4	15*	i
Cn1c(=O)[nH]c(=O)c2c1nc(SCCN1CCCCC1)n2Cc1ccccc1	i	9.9*	0	-0.17	58*	-61*
COc1ccc(NC(=O)CCc2ccc(OC)c(OC)c2)cn1	i	i	x	0.8	x	x
Cc1cc(N2CCOCC2)nc2cc(O)ccc12	i	9.2*	-16	-1.1	74*	-45*
COC(=O)c1cccc(Nc2nc(-c3cccnc3)nc3ccccc23)c1	i	i	32	0.23	x	x
SMILES	CHT block	CHT allo act	TAG inh	Kir21 block	CHT act confirm	HEK293 MP dye
Cc1cc(NCC2CCCCC2)nc2ccccc12	i	i	x	0.81	x	x
CCc1nc2c(OCCC3CCCCC3)cccn2c1N(C=O)Cc1ccc(OC)cc1	x	x	7	x	x	x
Cc1cc(NC(=O)COC(=O)C2CCC(=O)N2)c([N+](=O)[O-])cc1C (configuration not stated)	i	i	-18	-1.8	x	x
CC(Sc1ccc(Cl)cc1)C(=O)Nc1ccccc1-c1ccccc1 (configuration not stated)	i	7*	-4	-2.3	35*	i
COC(=O)CSc1nc(C)cc(Oc2ccccc2)n1	i	i	-4	-0.88	x	x
CN1CCN(NC(=O)c2cccc3ccccc23)CC1	i	i	x	0.9	x	x
COc1cc(C(=S)N2CCOCC2)cc(OC)c1OC(=O)c1ccccc1Cl	x	x	1	x	x	x
Cc1cc(N2CCN(Cc3nc(-c4ccc(F)cc4)oc3C)CC2)cc(C)n1	i	6.8*	-24	0.11	43*	-47*
Brc1cc(Cc2nnc(-c3ccccc3)o2)c(Br)s1	i	i	5	0.25	x	x
CCn1cc(C(=O)O)c(=O)c2cc(F)c(N3CCNCC3)cc21	i	14*	9	-0.11	39*	-42*
COCC(=O)N(C)c1nnc(-c2ccc([N+](=O)[O-])cc2)s1	i	i	x	-0.42	41*	-47*
CC[n+]1ccc(C)c2cc(SC(F)(F)F)ccc21	i	6.9*	10	-1.1	33*	-52*
Cc1ccc(S(=O)(=O)Nc2ccc(C(=O)NCCCN3CCOCC3)cc2)cc1[N+](=O)[O-]	i	i	-5	0.73	16*	i
COc1ccc(NC(=O)Cn2c(-c3ccccc3)cc(C(C)=O)c2C)c(OC)c1	i	i	-4	1.8	x	x
CN(C)Cc1c(O)ccc2occ(C(=O)c3ccc(F)cc3)c12	i	i	x	-0.98	x	x
COC(=O)c1c(NC(NC(=O)C(C)C)C(Cl)(Cl)Cl)sc2c1CCC2 (configuration not stated)	i	i	x	-0.28	x	x
CC[C@H](C)Cc1cn([C@@H](CCCN=C(NC(=O)OC(C)(C)C)NC(=O)OC(C)(C)C)C(=O)NCCCCCCCCCCC(=O)N2CCN(C(=O)OC(C)(C)C)CC2)nn1	i	i	15	x	x	x
Cn1c(=O)c(=O)n(C)c2cc(N3CCOCC3)c(NS(=O)(=O)c3ccc(F)c(Cl)c3)cc21	i	6.6*	x	2.2	49*	-51*
CCN(Cc1ccccc1)C1CCN(Cc2ccccc2)CC1	i	i	x	0.17	x	x
CCOC(=O)C[C@H]1c2ccccc2S(=O)(=O)N1Cc1cccc(C(F)(F)F)c1	i	i	-1	-4.5*	17*	i
CN1C(=O)c2c(sc3c2CC(C)(C)SC3)N2CCN=C12	i	15*	-18	x	60*	-55*
CCOC(=O)N1CCN(CC(=O)Nc2ccc(Oc3ccccc3)cc2)CC1	i	i	-17	0.39	x	x
CC(C)(C)OC(=O)NCCCCCc1nnc(SCc2cccc(F)c2)o1	i	8.3*	-1	-1.3	-2	i
